This note sets out measurements from PubChem BioAssay AID430 (Sanford-Burnham Center for Chemical Genomics, 2006).

The whole screen tested about 63,000 compounds, of which about 1,100 (1.7%) were called active. Rule as the data show it: active = cytotoxicity above about 50%; inactive = the rest. The sample as a whole holds a higher share of actives than the screen did. Measured potencies and affinities stand elsewhere.

This assay in a line: HPDE-C7 pancreatic duct cell viability loss – fluorescence, HTS (AID 430).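 Also: cells exposed to compound for 48 hours before viability readout; 0% = vehicle and 100% = reference cytotoxic drug.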 Conditions: HPDE-C7 pancreatic duct cells viability, at 10 µM, hits give high values.
On to `CCC(=O)Nc1nc(C)nc(C)c1C(C)=O`, for which the cytotoxicity was -5.6% (inactive). Under `OCc1nn2c(c1Br)NC(c1ccccc1)CC2C(F)(F)F` (centres undefined) stands -8.4% (inactive). Under `COc1ccc(S(=O)(=O)C(C#N)c2nc3ccccc3nc2N2CCCC(C)C2)cc1` (centres undefined) stands 61.7% (active); under `O=c1c2c3nc4ccccc4nc3n(/N=C/c3cccs3)c2ncn1-c1ccccc1`, -19.9% (inactive). Under `Cc1nc(SCC(=O)N2CCN(c3ccccc3)CC2)c2oc3ccccc3c2n1` stands 48.5% (inactive); under `COc1cc(O)c(NC(C)=O)c2nonc12`, -7.7% (inactive); under `CS(=O)(=O)N1CCC(C(=O)N2CCC(Cc3ccccc3)CC2)CC1`, 1.2% (inactive). As to `Cc1ccc2nc3c(cc2c1)CN(Cc1ccco1)C(=NCC1CCCO1)S3` (centres undefined), the cytotoxicity is -19.9% (inactive). Under `O=C(Nc1cc(=O)c2ccccc2o1)N1CCOCC1` stands 11.2% (inactive); under `CCOC(=O)c1[nH]c(C)c(C(=O)N2CCN(C(=O)c3ccco3)CC2)c1C`, -21.3% (inactive); under `Cc1cc(C(=O)COC(=O)c2ccc3c(c2)OCO3)c(C)n1Cc1cccs1`, -3.8% (inactive).

For `CC(=O)NC(Cc1c[nH]c2ccccc12)C(=O)N1CCc2ccccc2C1` (centres undefined), the cytotoxicity was 4.8% (inactive). Under `Cc1nnc(Nc2ccc(C(=O)NCCO)cc2)c2ccccc12` stands 8.6% (inactive); under `Cc1onc(-c2ccccc2)c1C(=O)Nc1cccc2nsnc12`, -11.7% (inactive); under `COc1ccc(CNc2nc3nc(C)cc(C)n3n2)cc1OC`, 2.5% (inactive). Take `COc1ccc(NC(=O)C2CCN(S(=O)(=O)c3cccc4cccnc34)CC2)cc1`: the cytotoxicity was -6.3% (inactive). Under `Nc1c(C(=O)NCC2CCCO2)c2nc3ccccc3nc2n1-c1ccccc1` (centres undefined) stands 11.1% (inactive); under `CC(C)Sc1nc2c(cnn2-c2ccccc2)c(=O)[nH]1`, -15.9% (inactive); under `COC(=O)c1[nH]c2ccccc2c1NC(=O)CN1CCN(c2cccc(Cl)c2)CC1`, 0.5% (inactive). Under `CC(=O)c1c(C)[nH]c(C(=O)N2CCc3ccccc32)c1C` stands 1.3% (inactive). Under `Cc1ccc(/C(O)=C2\C(=O)C(=O)N(CC(C)O)C2c2ccc(N(C)C)cc2)cc1` (centres undefined) stands 0% (inactive); under `Cc1cc(NC(=O)c2c(-c3ccccc3Cl)noc2C)no1`, -12.4% (inactive); under `CCOC(=O)Nc1ccc2c(c1)N(C(=O)CCN1CCOCC1)c1ccccc1S2`, -7.9% (inactive). Take `Oc1ccc(CN2CCN(Cc3ccccc3)CC2)c2cccnc12`: the cytotoxicity is 6.2% (inactive). Regarding `O=C(Cc1cccs1)Nc1cccc(C(=O)Nc2ccco2)c1`, the cytotoxicity is 54.2% (active). For the compound `COc1ccccc1NC(=O)C1(C)Cc2ccccc2C(=O)O1` (centres undefined), the cytotoxicity was 10.1% (inactive). As for `COc1ccc(C)cc1NC(=O)COCC(=O)O`, the cytotoxicity is -11.8% (inactive). On to `COC(=O)CN1C(=O)C(O)(CC(=O)c2ccc(C)cc2)c2ccccc21` (centres undefined), for which the cytotoxicity was -28.9% (inactive). Under `Cc1cccc2cc(CN(Cc3ccco3)C(=O)c3cccs3)c(=O)[nH]c12` stands -11.9% (inactive); under `Cc1cccc(N2CCN(C(=O)c3ccncc3)CC2C)c1` (centres undefined), -2.2% (inactive); under `CC(C)C(=O)Nc1ccc(NC(=O)c2ccco2)cn1`, -9.5% (inactive). Under `COc1cccc(C=NCCNC(=O)c2nonc2N)c1O` stands 9.3% (inactive); under `CC(=O)Nc1ccc(NC(=O)c2cccc(C(=O)OC(C)C)n2)cc1`, -2.2% (inactive).

For `c1ccc(Nc2c3c(nc4ncnn24)CCC3)cc1`, the cytotoxicity is -24.1% (inactive). Under `CCCCOc1cc(C)nc(NCc2ccccc2)n1` stands -30.8% (inactive). In the case of `CCOC(=O)c1sc2nc(NC(=O)C3CCCCC3)sc2c1C`, the cytotoxicity is 66.7% (active).

Regarding `COc1ccc(Cc2nnc(SCC(=O)NCC3CCCO3)o2)cc1` (centres undefined), the cytotoxicity is 0.6% (inactive). Under `c1ccc(-n2ncc3c(NCc4ccco4)ncnc32)cc1` stands 1.4% (inactive); under `Cn1c(=O)c2c(nc(N3CCCCC3)n2CCSc2nc3ccccc3o2)n(C)c1=O`, -14.5% (inactive). For the compound `COc1ccccc1CN(Cc1ccco1)S(=O)(=O)c1ccc(-n2cnnn2)c(OC)c1`, the cytotoxicity was 19.4% (inactive). `O=C(O)C1CC(=O)N(c2ccc(F)c(F)c2)C1` (centres undefined): the cytotoxicity is -4.7% (inactive).

`CCOC(=O)Cn1nc(-c2ccc(Cl)cc2)cc1N`: the cytotoxicity was 10.3% (inactive). Under `CCCCSc1nc2c(cnn2-c2ccc(F)cc2)c(=O)[nH]1` stands -30.5% (inactive); under `CC1CCCCN1C(=O)CSc1nnc(-c2ccco2)n1CC1CCCO1` (centres undefined), 3.9% (inactive).

On to `Oc1ccc(-c2[nH]ncc2-c2ccc(Cl)cc2)c(O)c1`, for which the cytotoxicity is 33.3% (inactive).

In the case of `COC(=O)c1ccccc1NC(=O)Cn1c(-c2nonc2N)nc2ccccc21`, the cytotoxicity is 47% (inactive). Turning to `COC(=O)CSc1nc2ccc(NC(C)=O)cc2s1`, the cytotoxicity is -5.9% (inactive).

In the case of `COc1ccc(CN/C=C2\CCCCC2=O)cc1`, the cytotoxicity was 5.7% (inactive). For `COc1ccccc1CC(=O)N1CCN(c2cccc(C(F)(F)F)c2)CC1`, the cytotoxicity was -10.2% (inactive).

Take `COC(=O)c1ccc(Oc2cc(C)nc(SC)n2)cc1`: the cytotoxicity is 50.6% (active). Under `COc1ccccc1CNC(=O)C1CCCN(S(=O)(=O)c2c(C)[nH]c(=O)[nH]c2=O)C1` (centres undefined) stands -20.9% (inactive). For the compound `Cc1c(NC(=O)c2ccc(=O)oc2)c(=O)n(-c2ccccc2)n1C`, the cytotoxicity was -6.7% (inactive). Under `Cc1cc(NCCOCCO)n2ncc(-c3ccc(Cl)cc3)c2n1` stands 65.6% (active). As for `COc1ccccc1-c1cc(C(=O)Nc2cccnc2)no1`, the cytotoxicity is 79.8% (active). Under `O=C(O)c1cnn2c1NC(c1ccc(F)cc1)CC2C(F)(F)F` (centres undefined) stands -9.5% (inactive). Under `COc1cccc(-c2nnc(NC(=O)c3cccc(F)c3)o2)c1` stands 61.8% (active); under `COc1ccccc1N1C(=O)C2C3C=CC(C3)C2C1=O` (centres undefined), -6% (inactive). `Cc1ccc(NC(=O)c2ccco2)cc1NC(=O)CSc1nnc(-c2cccs2)n1C`: the cytotoxicity is -3.6% (inactive). Under `CCCn1c(SCC(=O)Nc2ccc3c(c2)OCO3)nc2c1c(=O)n(C)c(=O)n2C` stands -4.6% (inactive); under `Cc1cccc(Cc2c(C)nc3nc(SCC(=O)NCc4ccco4)nn3c2C)c1`, 45.8% (inactive). Under `O=C(Nc1ccccc1Cl)N1CCN(c2ccc3nnc(-c4ccc(F)cc4)n3n2)CC1` stands 17.7% (inactive). Under `COc1ccccc1C(=O)NCCn1cc(SCC(=O)Nc2nnc(C)s2)c2ccccc21` stands -8% (inactive); under `c1ccc(CN2CCN(c3ncnc4nc[nH]c34)CC2)cc1`, 8.4% (inactive).

Take `COc1ccc(OC)c(NC(=O)c2cc3n(n2)C(C(F)(F)F)CC(c2ccc4c(c2)OCO4)N3)c1` (centres undefined): the cytotoxicity is 44.5% (inactive). As for `O=C(Nc1ccccc1N1CCN(C(=O)c2ccccc2)CC1)c1cc2ccccc2o1`, the cytotoxicity was -8.3% (inactive). Under `CCN(CCCNC(=O)Cn1ncc2c(=O)oc3ccccc3c21)c1cccc(C)c1` stands 55.1% (active). Under `CCCCCOC(=O)c1ccc(NC(=O)c2ccco2)cc1` stands 65.9% (active); under `COc1cc(-c2nnc3sc(-c4ccncc4)nn23)cc(OC)c1OC`, -12.2% (inactive); under `CCOC(=O)c1c(C)c(C(=O)Nc2ccccc2)c(C)n1CC`, 4.4% (inactive). Under `COC(=O)COc1ccc(S(=O)(=O)NCCC2=CCCCC2)cc1` stands 18.8% (inactive); under `CCOC(=O)Cn1c(=O)oc2cc(S(=O)(=O)N3CCCc4ccccc43)ccc21`, 3.6% (inactive); under `CCOCCCNC(=O)C(NC(=O)c1ccc(=O)[nH]c1)c1ccccc1` (centres undefined), 2.7% (inactive). Regarding `CCOc1ccc2ccccc2c1C(=O)N1CCOCC1`, the cytotoxicity is 2.5% (inactive).

Consider `Cc1nc2c3c4c(sc3n3c(SCC(=O)NCc5ccco5)nnc3n2n1)COC(C)(C)C4`, for which the cytotoxicity is -6.3% (inactive). Under `O=C1CSC(c2ccccc2F)N1c1cc(Cl)ccc1O` (centres undefined) stands 9.2% (inactive); under `O=C1CSC(=S)N1c1cccnc1`, -9.7% (inactive).

For the compound `CCC(=O)Nc1ccc(NC(=O)c2cc3ccccc3o2)cc1`, the cytotoxicity is -18.1% (inactive). In the case of `Cc1cnc(NC(=O)CSc2ncc(-c3ccccc3)n2Cc2ccco2)s1`, the cytotoxicity was -1% (inactive). Under `CC(=O)CSc1ncnc2nc[nH]c12` stands 5.4% (inactive); under `COC(=O)c1ccc(Nc2cc(C)nc3nc(C)nn23)cc1`, 5.7% (inactive).

For `COc1cccc(Oc2nnnn2-c2ccccc2)c1`, the cytotoxicity was -23% (inactive). Regarding `O=C(Nc1nnc(-c2ccccc2Cl)o1)c1ccc(S(=O)(=O)N2CCCCCC2)cc1`, the cytotoxicity is 53.6% (active). As to `COc1ccc(C2(CNC(=O)c3ccc(Br)o3)CCOCC2)cc1`, the cytotoxicity was -0.2% (inactive). As for `CCc1nc2sc3c(c2c(=O)n1N)CCC3`, the cytotoxicity is 1.2% (inactive).

For `O=C1CC(N2CCN(c3ccccc3)CC2)C(=O)N1c1ccc2c(c1)OCCO2` (centres undefined), the cytotoxicity is -4.9% (inactive). Under `CCOC(=O)c1cc(-c2ccncc2)nc2c1c(C)nn2C` stands 4% (inactive); under `COc1cccc(C(=O)c2sc(NC(C)C)nc2N)c1`, 70.8% (active); under `CCn1c(COc2ccc3c(c2)OCO3)nnc1SCC(=O)c1ccccc1`, -1.4% (inactive). Under `CC(C)Sc1nc(SCC(=O)NCc2ccco2)c2c3c(sc2n1)COC(C)(C)C3` stands 24.2% (inactive).

As to `CCOC(=O)CN1C(=O)C(=O)c2cccc(C)c21`, the cytotoxicity is -46.9% (inactive).

Regarding `COCc1nnc(NC(=O)c2ccc(S(=O)(=O)N(C)c3ccccc3)cc2)o1`, the cytotoxicity is 42.1% (inactive).

With `CCn1c2ccccc2c2nnc(SCC(=O)NC(C(=O)OC)C(C)C)nc21` (centres undefined), the cytotoxicity is 0.5% (inactive). Under `Cc1ccccc1-n1nnnc1-c1ccccc1` stands -2.5% (inactive); under `CCN(CC)c1ccc2cc(-c3nnc(-c4ccncc4)o3)c(=O)oc2c1`, 59.2% (active). In the case of `COc1ccc(CN2C(=O)CCC2(C)C(=O)NC2CCCCC2)c(OC)c1` (centres undefined), the cytotoxicity was -3.1% (inactive). `Cn1c(-c2nonc2NC(=O)c2ccc(C(C)(C)C)cc2)nc2ccccc21`: the cytotoxicity is -0.1% (inactive). Under `OC(COc1c(Cl)cc(Cl)cc1Cl)CN1CCCCC1` (centres undefined) stands 7.4% (inactive). Under `COc1ccc(S(=O)(=O)n2cnc3cc(C)c(C)cc32)cc1C` stands 20.4% (inactive).

As to `CCOc1cccc2cc(-c3nnc(-c4ccccc4)o3)c(=O)oc12`, the cytotoxicity was -14.9% (inactive).
